Each structure is given as a SMILES string. Inconclusive results are not listed. Active and inactive are the calls of the source. The calls were made as follows: active = hit-call score of the fitted dose curve at least 0.9, where 1 is the maximum; inconclusive = response in the unintended direction; inactive = score below 0.9.

Cytochrome P450 3A4 (Homo sapiens), sequence (P08684 whole entry, looked up): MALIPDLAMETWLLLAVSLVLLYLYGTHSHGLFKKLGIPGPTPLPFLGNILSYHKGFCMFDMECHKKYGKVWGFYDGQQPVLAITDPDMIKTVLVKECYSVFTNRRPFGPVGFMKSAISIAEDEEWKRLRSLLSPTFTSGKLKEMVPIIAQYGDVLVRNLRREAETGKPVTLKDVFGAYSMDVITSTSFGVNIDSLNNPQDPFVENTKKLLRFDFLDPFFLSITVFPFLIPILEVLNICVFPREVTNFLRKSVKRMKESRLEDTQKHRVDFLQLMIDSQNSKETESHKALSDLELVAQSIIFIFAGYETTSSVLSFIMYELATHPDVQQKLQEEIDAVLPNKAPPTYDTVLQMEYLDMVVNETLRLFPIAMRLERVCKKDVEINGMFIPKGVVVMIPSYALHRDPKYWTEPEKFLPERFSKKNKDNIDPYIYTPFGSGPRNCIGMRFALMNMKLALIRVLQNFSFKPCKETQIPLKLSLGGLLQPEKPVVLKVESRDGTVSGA

Read-out in the assay: Cytochrome P450 3A4 (Homo sapiens) (UniProt P08684)
The experiment in a line: CLD_CYP3A4_6hr: CellzDirect (CLD) Gene Expression Assay for xenobiotic metabolism (CYP3A4) at 6 hours (AID 2283680). The method, then:
CLD_6hr is a cell-based, multiplexed-readout assay that uses hepatocyte, a human liver primary cell, with measurements taken at 6 hours after chemical dosing in a 96-well plate.CLD_CYP3A4_6hr is one of 16 assay component(s) measured or calculated from the CLD_6hr assay. It is designed to make measurements of mRNA induction, a form of inducible reporter, as detected with chemiluminescence signals by Quantitative Nuclease Protection Assay (qNPA) technology.Data from the assay component CLD_CYP3A4_6hr was analyzed at the endpoint, CLD_CYP3A4_6hr, in the positive analysis fitting direction relative to DMSO as the negative control and baseline of activity. Using a type of inducible reporter, gain-of-signal activity can be used to understand changes in the reporter gene as they relate to the gene CYP3A4. Furthermore, this assay endpoint can be referred to as a primary readout. To generalize the intended target to other relatable targets, this assay endpoint is annotated to the cyp intended target family, where subfamily is xenobiotic metabolism.
Human hepatocyte cultures were treated daily for two consecutive days with fresh dosing solutions containing appropriate concentrations of the 320 ToxCast chemicals (chemical identities were blinded to CellzDirect and other ToxCast collaborators), vehicle control (0.2% DMSO), and positive control inducers as summarized in Table 1. Due to the large number of treatment groups and chemicals examined, the ToxCast chemicals were divided into two groups (spanning two independent cultures of hepatocytes from separate donor preparations (Hu778: ToxCast plates 1 and 2; Hu776: ToxCast plates 3 and 4). Each preparation of human hepatocyte cultures was treated with respective vehicle control, medium only control, set of six positive controls/reference chemicals for the five hepatic receptor pathways, and a subset of eight of the ToxCast chemicals (indoxacarb, pyrithiobac-sodium, norflurazon, cyhalofop-butyl, methomyl, thiram, acetochlor, and propiconazole). These replicate data, coupled with internal replicates designed within the blinded ToxCast chemical library, provided additional data to evaluate interindividual differences between hepatocyte preparations and their potential impact on chemical profiles.Cell morphology and integrity were evaluated using phase-contrast microscopy as an indicator of hepatocyte cell health (Tyson & Green, 1987). Cultures for each treatment group (i.e., media, vehicle [0.2% DMSO], positive control inducers [multiple concentrations], and the ToxCast chemicals [multiple concentrations]) were observed and cell morphology was assessed relative to vehicle control cultures at each harvest time point (0, 6, 24, or 48 h). […] Images were evaluated at the conclusion of the study to assess changes in cell integrity and account for the effects of chemical exposure on uncharacteristic changes in concentration-dependent gene expression profiles. The results from these determinations of apparent cytotoxicity were annotated (yes/no) alongside the corresponding qNPA data for reference.At the conclusion of each treatment period, hepatocyte cultures (96-well) were washed with 1 volume of HBSS, lysed by addition of 25 ul ArrayPlate lysis buffer (HTG, Tucson, AZ), and 70 ul/well of Denaturation Oil, denatured by incubation at 95C for 10 min, and frozen at approximately -70C until analysis by nuclease protection assay (qNPA) (Roberts et al., 2007). For qNPA analysis, cell lysates were thawed at 50C for approximately 30 min, qNPA probes were added, and samples were incubated at 95C for 10 min to begin the detection process by denaturing the target RNA, dissociating the duplexes and secondary structure hybridization. At the conclusion of the hybridization period, S1 nuclease reagent was added to each sample to digest all nonprotected nucleotides at 50C for 60-90 min. […]
Turning to `CCCOC(=O)NCCCN(C)C`, the result was inactive.
On to `CC1(C)C(C=C(Cl)Cl)C1C(=O)OCc1cccc(Oc2ccccc2)c1` (stereo unspecified), for which the molecule was classed as inactive.
`CCNc1nc(N)nc(Cl)n1`: the result was inactive.
For the molecule `COC(=O)c1ccc(I)cc1S(=O)(=O)NC(=O)Nc1nc(C)nc(OC)n1`, the half-maximal activity concentration (AC50) was 0.348 µM (active).
Same read-out and setting: the result for `S=C(S)NCCNC(=S)S.[Mn+2].[S-]C([S-])=NCCN=C([S-])[S-].[Zn+2]` reads 3.97 µM (active).
For the molecule `CCCCC(CC)COC(=O)c1ccccc1C(=O)O` (stereo unspecified), the molecule was classed as inactive.
On the same count and under the same terms, the result for `CSC(=O)c1cccc2nnsc12` reads “inactive”.
On to `Cc1nn(C)c(Oc2ccccc2)c1C=NOCc1ccc(C(=O)OC(C)(C)C)cc1`, for which the molecule was classed as inactive.
The same measure, in the same setting: the entry for `CC(C)(c1ccc(O)cc1)c1ccc(O)cc1` is “inactive”.
Take `CCOC(=O)COc1cc(-n2ncc(C(F)(F)F)c(C)c2=O)c(F)cc1Cl`: the AC50 was 4.73 µM (active).
On to `CN(C)C(=O)Nc1ccc(Cl)c(Cl)c1`, for which the molecule was classed as inactive.
On to `CCCCC(CC)CN1C(=O)C2C3C=CC(C3)C2C1=O` (stereo unspecified), for which the call was inactive.
On the same count and under the same terms, the result for `COc1nc(C)nc(NC(=O)NS(=O)(=O)c2ccccc2OCCCl)n1` reads “inactive”; that for `CCCCCCC(C)OC(=O)COc1nc(F)c(Cl)c(N)c1Cl` (stereo unspecified), “inactive”.
On to `COCCO`, for which the result was inactive.
As for `COC(=O)c1c(Cl)nn(C)c1S(=O)(=O)NC(=O)Nc1nc(OC)cc(OC)n1`, the result was inactive.
With `CCCCOC(=O)C(C)Oc1ccc(Oc2ccc(C(F)(F)F)cn2)cc1` (stereo unspecified), the molecule was classed as inactive.
On the same count and under the same terms, the result for `CC(C)(C)[C@@H](O)[C@@H](Cc1ccc(Cl)cc1)n1cncn1` reads “inactive”; that for `COC(=O)c1cccc(C)c1S(=O)(=O)NC(=O)Nc1nc(OCC(F)(F)F)nc(N(C)C)n1`, “inactive”.
Consider `O=C(O)C1(C(=O)Nc2ccc(Cl)cc2Cl)CC1`, for which the result was inactive.
Turning to `CCOC(=O)C(C)Oc1ccc(Oc2cnc3cc(Cl)ccc3n2)cc1` (stereo unspecified), the molecule was classed as inactive.
Regarding `Oc1ccc(C(c2ccc(O)cc2)C(Cl)(Cl)Cl)cc1`, the call was inactive.
For `COC(=O)CSc1cc(N=c2sc(=O)n3n2CCCC3)c(F)cc1Cl`, the AC50 is 1.3 µM (active).
On to `CCCCCOC(=O)COc1cc(N2C(=O)C3=C(CCCC3)C2=O)c(F)cc1Cl`, for which the AC50 was 3.78 µM (active).
For the molecule `CCOC(=O)NCCOc1ccc(Oc2ccccc2)cc1`, the molecule was classed as inactive.
As for `c1ccc(Nc2ccccc2)cc1`, the molecule was called inactive.
Turning to `CCCCOC(=O)[C@@H](C)Oc1ccc(Oc2ccc(C(F)(F)F)cn2)cc1`, the molecule was classed as inactive.
Take `CCCN(CCC)C(=O)SCC`: the call was inactive.
Regarding `CCN(Cc1c(F)cccc1Cl)c1c([N+](=O)[O-])cc(C(F)(F)F)cc1[N+](=O)[O-]`, the AC50 was 1.9 µM (active).
For the molecule `CCCN(CCC)c1c([N+](=O)[O-])cc(C(F)(F)F)c(N)c1[N+](=O)[O-]`, the molecule was classed as inactive.
The same measure, in the same setting: the entry for `COc1c(Cl)ccc(Cl)c1C(=O)O` is “inactive”.
